ChEMBL document CHEMBL4513216, “Probing the Open Global Health Chemical Diversity Library for Multistage-Active Starting Points for Next-Generation Antimalarials” (ACS Infect Dis, 2020)
The campaign covered roughly 69,000 compounds. About 8,600 (12%) showed an effect of 50% or more. For the sample, strong results were picked, then their nearest neighbours and some compounds at random.

test system: Plasmodium berghei; test: Screen against P. berghei liver stage (PbLuc), transformed with Luciferase, at 10uM; format: functional, HepG2; conditions: tested at 10 uM

| SMILES | INHIBITION [%] |
| --- | --- |
| COc1cc(CN2CCC(NC(=O)c3cccn3C)C2)cc(OC)c1 (centres undefined) | 44.9 |
| Cc1cccc2c1nc1n2[C@@H](CNC(=O)NC(C)C)COC1 | 11.6 |
| Cc1nc(CN(CCS(C)(=O)=O)C(C)C)no1 | 49.3 |
| COc1c(C)cnc(CN(C)C2CCN(C3CCOCC3)CC2)c1C | 7.24 |
| CCCC(=O)N1CC[C@@H]2[C@H](CC1)N(Cc1cccc(C)n1)CCS2(=O)=O | 57.1 |
| CN1CCN(Cc2cnn(-c3ccc(F)cc3)c2)[C@H]2CS(=O)(=O)C[C@H]21 | 69.8 |
| CC(=O)N1CCN(CCNS(=O)(=O)c2ccc(F)c(F)c2)CC1 | -35.1 |
| O=C(CN1C[C@@H]2CC[C@H]1CN(Cc1ccccn1)C2)Nc1ccccc1 | 43.7 |
| CCc1nc(CNC2CCN(S(C)(=O)=O)CC2)cs1 | 28.3 |
| Cc1cc(=O)n2nc(Oc3cccc(C(N)=O)c3)sc2n1 | 3.84 |
| O=C(NC1CCCC1)c1cc(Sc2ncccn2)ccn1 | -48.4 |
| Clc1ccc2nc(N3CCC(NCCCC4CCOC4)CC3)sc2c1 (centres undefined) | 88.1 |
| Cc1nnc(NCCc2nc3ccc(F)cc3n2C)c(C#N)c1C | 34.1 |
| COc1ccc(Br)c(NC(=O)NCc2ncnn2C)c1 | 13.8 |
| O=C(N1CCCC1)N1CCc2ncnc(C3CCOC3)c2CC1 (centres undefined) | 31.8 |
| c1ccc(-c2nc3c(c(NCc4nnc5n4CCC5)n2)CCNC3)cc1 | 39.4 |
| Cc1c(C2CCCN(C(=O)C3CC3)C2)n2c(nc1=O)CCC2 (centres undefined) | 28.4 |
| c1cnc(N2C[C@H](OCC3CCOCC3)[C@H]3COC[C@H]32)nc1 | 68.9 |
| COCCn1cc(NC(=O)NC(C)Cc2c(F)cccc2F)cn1 (centres undefined) | 15.3 |
| CC(Nc1cccc2c1OCCO2)C(=O)Nc1ccc(Cl)cc1 (centres undefined) | -10.3 |
| Cn1ncc(Cl)c1C(=O)NCCN1CCC(O)(c2ccc(F)cc2)CC1 | 6.3 |
| CNc1cncc(C2CCCN2C(=O)c2ccc3oc(C)cc3c2)n1 (centres undefined) | 6.81 |
| O=C(CN1CCC(C(=O)c2cc(F)ccc2F)CC1)NC1CC1 | 56.5 |
| O=C1COC2(CCN(Cc3cccnc3)CC2)CN1 | 18.2 |
| Cc1ccnn1CCC(=O)N1C[C@@H](O)[C@H](Oc2cccc(F)c2)C1 | 9.93 |
| OC(COCc1cccs1)CN1CCc2c(ncn2C2CC2)C1 (centres undefined) | 2.97 |

| SMILES | INHIBITION [%] |
| --- | --- |
| CN(Cc1cc[nH]n1)C(=O)c1ccc2c(c1)nc(N1CC[C@H](O)C1)n2C | 22.6 |
| CCCc1noc(CN2CCCC2c2noc(C3CC3)n2)n1 (centres undefined) | 40.9 |
| Cc1ccc(C)c(CN2C[C@@H]3CC[C@H]2CN(C(=O)c2cccnc2)C3)c1 | -70.7 |
| CN(C)CCOCC1CN(CCN(C)C)Cc2ccnn2C1 (centres undefined) | -4.23 |
| CSCCC1c2nc[nH]c2CCN1Cc1cncn1C (centres undefined) | 56.1 |
| Cc1cccc(CN2CCc3ncnc(N4CCN(C)CC4)c3CC2)n1 | -110 |
| CC(C)c1nc(CN(C)C2CCN(CCn3cc(C#N)cn3)C2)no1 (centres undefined) | 29.2 |
| Cc1ncsc1-c1nnc(C2CCN(Cc3cccc(F)c3F)CC2)o1 | 54.5 |
| Cn1cc(CNC2CCc3c(ccc(=O)n3Cc3cccnc3)C2)cn1 (centres undefined) | 55.7 |
| Cc1noc(C)c1CN1CCc2ncnc(-c3ccncc3)c2CC1 | 90.1 |
| COc1ccc(CNC(=O)NCCc2nc(C)c(C)s2)cn1 | 31.2 |
| CCSCCOC(=O)CCCc1ccc2c(c1)CC(=O)N2 | 54.9 |
| Cc1cc(C(=O)NCc2ccccn2)no1 | -1.88 |
| CC(C)NC(=O)C[C@@H]1CCNC[C@@H]1Cc1cc(-c2ccccc2)on1 | 59.8 |
| O=C(c1cc(C2CC2)[nH]n1)N1CCN(c2nccs2)CC1 | 6.02 |
| Cc1nc(Nc2ncccn2)cc(C2CCCN2Cc2ncc[nH]2)n1 (centres undefined) | 18.9 |
| CCc1nc(CN(C)CC(N)=O)cs1 | 31.8 |
| N[C@@H]1CCCN(C(=O)Cc2c[nH]c3ccccc23)[C@H]1c1ccccc1F | 32.5 |
| O=C1CCC2(CCCN(Cc3nnc(C4CC4)o3)C2)CN1CCO (centres undefined) | 34.4 |
| COCCCN(Cc1ccncc1)c1cc(C)ncn1 | 10 |
| c1cc(C2CCN(C3CCCCC3)C2)n[nH]1 (centres undefined) | 18.535 |
| O=C(CN1C[C@H]2CC(OCc3ccccc3)C[C@H]2C1)N1CCOCC1 (some centres undefined) | -2.09 |
| C[C@@H]1CN(CCc2ccccc2)C[C@]12CCN(CC(=O)N(C)C)C2=O | -29.5 |
| O=C(NCCCOCc1ccco1)c1cccnc1N1CCOCC1 | 18.2 |
| COCCN1CCCC(Cc2cnc(-c3c(C)nn(C)c3C)cn2)C1 (centres undefined) | -29.9 |
| CCOc1ccc(C(=O)NC2CCN(c3ncccn3)CC2)cc1C | 34.2 |

| SMILES | INHIBITION [%] |
| --- | --- |
| COCCNC(=O)c1c(-n2cnnn2)sc2c1CCCC2 | -6.42 |
| O=C(CCc1ccc(Cl)cc1)NC1CCN(c2cccc(F)c2)CC1 | 47.3 |
| Cn1cc(N2CC3(CCN(Cc4nccs4)CC3)OCC2=O)cn1 | 26.3 |
| CCC(=O)N1CCCC1c1ccsc1 (centres undefined) | 50.4 |
| CN(Cc1ccco1)C(=O)C1CSCN1C(=O)C1CCC1 (centres undefined) | -16 |
| CCc1ncc2c(n1)CN(CC1CCCCO1)CC2 (centres undefined) | 9.35 |
| O=C1CC2(CCN(CCCO)CC2)CN1Cc1ccc(F)c(F)c1 | 36.8 |
| Cc1nc(NCc2nnc(C)n2C)c2c(CC(C)C)csc2n1 | 46.6 |
| COc1ncccc1CN1C[C@@H]2COC[C@]2(COc2cccnc2)C1 | -2.17 |
| O=C(NCC1CCCCC1)N1C[C@@H]2C[C@@H]1CN2 | 9.97 |
| CC(C)NC(=O)N1CCN(CC2CC2)c2ncccc2C1 | 30.3 |
| CCNC(=O)[C@@H]1C[C@@H](NC(=O)c2ccc(C)s2)CN1Cc1ccccn1 | 18.9 |
| CCC1COC2(CCN(C(=O)c3ccco3)CC2)C1 (centres undefined) | 22.9 |
| Nc1nnc(CCCNC(=O)c2ccc(C3CCCNC3)cc2)s1 (centres undefined) | 20.6 |
| CNc1nc(CNC(=O)Nc2cccc(CC(F)(F)F)c2)cs1 | 7.5 |
| CCOCC1CN(CCOCc2ccccc2)Cc2c1cnn2C (centres undefined) | -14.3 |
| CN(Cc1ccsc1)C(=O)CN1CCOC(Cn2cccn2)C1 (centres undefined) | 33 |
| Cc1ccc(N2CCCC(NCc3ccc4c(c3)CCO4)C2)nn1 (centres undefined) | 7.12 |
| CCOCc1cnc2n1CCN(C(=O)c1ccccc1)C2C (centres undefined) | 57.5 |
| COCCN1CCC(CN(CC2CCCO2)C(=O)CCNC(C)=O)CC1 (centres undefined) | -14.9 |
| Cc1ccc(CN2C(=O)CCC2C(=O)Nc2cnn(C)c2)o1 (centres undefined) | 36.7 |
| O=C([C@H]1COC[C@H]2CN(C3CCCCC3)C[C@H]21)N1CCOCC1 | 31.2 |
| O=C(O)CCC(=O)Nc1nn(Cc2ccc(F)cc2)cc1Cl | 46.6 |
| Cc1ccc(OCCCC(=O)Nc2nonc2C)cc1C | 86.1 |
| CN(C)c1ccc(C(=O)N2CCC(c3n[nH]c(C4CC4)n3)CC2)cc1 | 2.97 |
| CN(C)CCN1C[C@@H]2CN(S(=O)(=O)c3cccs3)C[C@@H]2C1=O | -9.74 |

| SMILES | INHIBITION [%] |
| --- | --- |
| N#Cc1ccc(CN(CC(N)=O)C2CCCC2)cc1 | 90.2 |
| Fc1cccc(N2C[C@H]3CCN(c4cccnc4)C[C@H]3C2)c1 | 50.5 |
| Cc1nc(CN2CCCC(N(C)CCOCC(F)(F)F)C2)no1 (centres undefined) | -13.5 |
| CC(=O)c1ccc(CN2CC(Oc3ccccc3C)C2)cc1 | 52 |
| CN(Cc1ccco1)Cc1cnc2n1CCN(c1ncccn1)CC2 | 2.4 |
| CC(c1cccc(S(N)(=O)=O)c1)N(C)CCOc1ccccc1 (centres undefined) | 22.3 |
| COCCCN1CC2(CCN(C(=O)c3ncc(F)cc3F)CC2)CC1=O | 58.1 |
| CC(C)N(Cc1cccnc1)C(=O)CSc1ccc(C#N)cc1 | 2.82 |
| CN1CCN(C(=O)c2cccn2C)c2ccccc2C1 | -39.2 |
| CN1CC(C(=O)NCCc2ccc(Br)cc2F)CC1=O (centres undefined) | -57 |
| CCOc1cccc(CCNC(=O)Cc2ccccc2O)n1 | 20.1 |
| CCC(CC)NC(=O)c1ccc2nnc(C3CCN(C(C)=O)C3)n2c1 (centres undefined) | 50.7 |
| c1nc2c(c(N3CCOC(Cn4cncn4)C3)n1)CCC2 (centres undefined) | -26.9 |
| CS(=O)(=O)N1CCC(NC(=O)COc2ccccc2Cl)CC1 | -19.9 |
| Cc1csc(NC(=O)[C@@H]2C[C@H]3[C@H](CCN3S(C)(=O)=O)O2)n1 | 61.3 |
| O=S(=O)(NCc1ccccc1Cn1cncn1)N1CCCCCC1 | 34.7 |
| COCc1noc(-c2cc(Cl)c3c(c2)OCO3)n1 | -26.1 |
| O=C(c1cc(F)ccc1O)N1CCN(C2CCSC2)CC1 (centres undefined) | -75.7 |
| Cc1cc2c(cc1C)OC(C(=O)NCCNC(=O)C1CCCC1)C2 (centres undefined) | -35.1 |
| CC(=O)c1cccc(NC(=O)c2cnc(N3CCN(C)CC3)nc2C)c1 | 7.83 |
| CSCC(=O)Nc1nccn1Cc1ccc(Br)cc1 | 50.8 |
| O=C(c1ccc2[nH]nnc2c1)N1C[C@H](O)[C@]2(CCCO2)C1 | 4.41 |
| Nc1cc2c(nn1)CCN(C(=O)Cc1ccc3c(c1)CCO3)C2 | 5.42 |
| CN(c1nc(Cn2cc(Br)ccc2=O)cs1)C1CC1 | 0 |
| Cc1ccc(C(C)N(C)C(=O)c2ccc(=O)n(C)c2)s1 (centres undefined) | 37.4 |
| Oc1ccc(N(CCc2ccccc2)CCn2cncn2)cc1 | 44 |
